Source: PubChem BioAssay (NCATS)
Results filed as inconclusive are left out. The source made the active and inactive calls. Calls come from the whole dose curve; as a rule, active = well fitted curve in the direction sought with a large enough effect; inconclusive = small, poorly fitted or top-dose-only effect, or another doubt; inactive = no such curve, though single readings can be large; an effect the other way counts as inactive or inconclusive.

Legend:
[1] = Quantitative High-Throughput drug screen in 47 multiple myeloma cell lines against the NCATS MIPE library collection: FR4_PLB cell viability assay (AID 1918924; note: nearly all actives have a fitted effect of over 35% in size)
Method in brief: (§1)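 Viability readout: CellTiter-Glo luminescence following 5 min room-temperature incubation with reagent. Prior exposure: 48 h, 37C, humidified 5% CO2, 500 cells per well.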

[2] = Quantitative High-Throughput drug screen in 47 multiple myeloma cell lines against the NCATS MIPE library collection: Delta47_JCRB cell viability assay (AID 1918925; note: nearly all actives have a fitted effect of over 45% in size)
Method in brief: (§2)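 Steps: seed 500 cells per well; pin-transfer MIPE 4.0 library; incubate 48 h at 37C, 5% CO2, humidified; add CellTiter-Glo, 5 min room temperature; read luminescence.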

[3] = Quantitative High-Throughput drug screen in 47 multiple myeloma cell lines against the NCATS MIPE library collection: EJM_DSMZ cell viability assay (AID 1918926; note: nearly all actives have a fitted effect of over 30% in size)
Method in brief: as §2

[4] = Quantitative High-Throughput drug screen in 47 multiple myeloma cell lines against the NCATS MIPE library collection: AMO1_DSMZ cell viability assay (AID 1918927; note: nearly all actives have a fitted effect of over 30% in size)
Method in brief: as §2

[5] = Quantitative High-Throughput drug screen in 47 multiple myeloma cell lines against the NCATS MIPE library collection: ARP1_JJKsccF8 cell viability assay (AID 1918928; note: nearly all actives have a fitted effect of over 40% in size)
Method in brief: (§3)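 Here, 48 h treatment with MIPE 4.0 agents at 37 °C preceded an ATP luminescence read. Plating density was 500 cells per well.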

[6] = Quantitative High-Throughput drug screen in 47 multiple myeloma cell lines against the NCATS MIPE library collection: ARD_JJKsccE7 cell viability assay (AID 1918929)
Method in brief: as §2

[7] = Quantitative High-Throughput drug screen in 47 multiple myeloma cell lines against the NCATS MIPE library collection: Karpas620_DSMZ cell viability assay (AID 1918959); note: nearly all actives have a fitted effect of over 30% in size
Method in brief: as §1

[8] = Quantitative High-Throughput drug screen in 47 multiple myeloma cell lines against the NCATS MIPE library collection: KMM1_JCRB cell viability assay (AID 1918960); note: nearly all actives have a fitted effect of over 30% in size
Method in brief: as §3

[9] = Quantitative High-Throughput drug screen in 47 multiple myeloma cell lines against the NCATS MIPE library collection: Karpas417_ECACC cell viability assay (AID 1918961); conditions: Karpas417 myeloma viability, CellTiter-Glo ATP luminescence, 48 h; viability (% of DMSO): at 45.8 µM (top of the series)
Method in brief: (§4)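 Approved and investigational drugs from MIPE 4.0 were added by pin tool to 500 cells per well. After 48 hours at 37C, ATP-based CellTiter-Glo luminescence indicated remaining viability.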

[10] = Quantitative High-Throughput drug screen in 47 multiple myeloma cell lines against the NCATS MIPE library collection: KHM11_PLB cell viability assay (AID 1918962); note: nearly all actives have a fitted effect of over 35% in size
Method in brief: as §1

[11] = Quantitative High-Throughput drug screen in 47 multiple myeloma cell lines against the NCATS MIPE library collection: JIM3_ECACC cell viability assay (AID 1918963; note: nearly all actives have a fitted effect of over 35% in size)
Method in brief: as §1

[12] = Quantitative High-Throughput drug screen in 47 multiple myeloma cell lines against the NCATS MIPE library collection: JIM1_ECACC cell viability assay (AID 1918964)
Method in brief: as §2

[13] = Quantitative High-Throughput drug screen in 47 multiple myeloma cell lines against the NCATS MIPE library collection: INA6_PLB cell viability assay (AID 1918965; note: nearly all actives have a fitted effect of over 55% in size)
Method in brief: as §4

[14] = Quantitative High-Throughput drug screen in 47 multiple myeloma cell lines against the NCATS MIPE library collection: H1112_PLB cell viability assay (AID 1918967; note: nearly all actives have a fitted effect of over 30% in size)
Method in brief: as §2

[15] = Quantitative High-Throughput drug screen in 47 multiple myeloma cell lines against the NCATS MIPE library collection: Karpas25_ECACC cell viability assay (AID 1918968; note: nearly all actives have a fitted effect of over 35% in size)
Method in brief: as §2

[16] = Quantitative High-Throughput drug screen in 47 multiple myeloma cell lines against the NCATS MIPE library collection: KMS27_JCRB cell viability assay (AID 1918970); note: nearly all actives have a fitted effect of over 30% in size
Method in brief: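 ATP-based viability (CellTiter-Glo luminescence) is measured in cells treated 48 h with approved and investigational drugs at 37 °C. Controls are DMSO-only wells for full viability and media-only wells for none.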

[17] = Quantitative High-Throughput drug screen in 47 multiple myeloma cell lines against the NCATS MIPE library collection: KMS12BM_JCRB cell viability assay (AID 1918971); note: nearly all actives have a fitted effect of over 35% in size
Method in brief: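 We plated 500 myeloma cells per well, pinned in MIPE 4.0 compounds, and incubated for 48 hours at 37C. ATP was then quantified with CellTiter-Glo, with DMSO and media-only wells defining 100% and 0%.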

[18] = Quantitative High-Throughput drug screen in 47 multiple myeloma cell lines against the NCATS MIPE library collection: KMS12PE_JCRB cell viability assay (AID 1918972); note: nearly all actives have a fitted effect of over 30% in size
Method in brief: as §4

[19] = Quantitative High-Throughput drug screen in 47 multiple myeloma cell lines against the NCATS MIPE library collection: JJN3_DSMZ cell viability assay (AID 1918966; note: nearly all actives have a fitted effect of over 50% in size)
Method in brief: as §2

Measured: Potency
Potency is the fitted concentration of half-maximal effect.

CNC(=O)c1nn(C)c2c1C(C)(C)Cc1cnc(Nc3ccc(N4CCN(C)CC4)cc3)nc1-2
active: [1] 1.66 µM | [2] 1.05 µM | [3] 2.64 µM | [4] 1.18 µM | [5] 4.69 µM | [6] 3.32 µM | [7] 4.69 µM | [8] 0.935 µM | [9] 0.833 µM | [10] 1.48 µM | [11] 3.72 µM | [12] 0.743 µM | [13] 0.743 µM | [14] 4.69 µM | [15] 2.35 µM | [16] 0.662 µM | [17] 1.66 µM | [18] 1.05 µM

COc1cc(=C2C=c3ccccc3=N2)[nH]c1=Cc1[nH]c(C)cc1C
active: [1] 1.18 µM | [2] 1.87 µM | [3] 6.62 µM | [5] 1.05 µM | [7] 7.43 µM | [9] 16.6 µM | [11] 2.35 µM | [13] 1.18 µM | [14] 5.9 µM | [15] 0.743 µM | [16] 16.6 µM | [17] 1.66 µM | [18] 20.9 µM

CC1(C)O[C@@H]2C[C@@H]3[C@H]4C[C@@H](F)C5=CC(=O)C=C[C@]5(C)[C@@]4(F)[C@@H](O)C[C@]3(C)[C@]2(C(=O)CO)O1
active: [15] 0.0074 µM
inactive: [1] | [2] | [3] | [9] | [10] | [11] | [13] | [14] | [17]

CCC[C@H](NC(=O)C(C#N)=Cc1cccc(Br)n1)c1ccccc1
active: [1] 2.64 µM | [2] 1.32 µM | [3] 2.96 µM | [7] 6.62 µM | [9] 5.9 µM | [10] 1.32 µM | [11] 1.48 µM | [13] 1.32 µM | [14] 2.35 µM | [15] 1.48 µM | [16] 7.43 µM | [17] 2.96 µM

Cc1nc2cnc3ccc(C#Cc4cccnc4)cc3c2n1-c1ccc(C(C)(C)C#N)cc1
active: [1] 0.118 µM | [2] 0.0166 µM | [3] 1.66 µM | [11] 0.148 µM | [13] 0.0833 µM | [19] 0.935 µM | [14] 0.166 µM | [15] 0.0264 µM
inactive: [8]

CC(C)=CCCC(C)=CCCC(C)=CCSc1ccccc1C(=O)O
active: [1] 1.18 µM | [2] 2.35 µM | [4] 4.18 µM | [5] 1.18 µM | [8] 0.187 µM | [9] 0.235 µM | [10] 1.18 µM | [13] 18.7 µM | [19] 1.18 µM | [15] 2.35 µM | [17] 1.66 µM

Fc1cc(-c2cccc3ncc(-c4cnn(C5CCNCC5)c4)nc23)cc(F)c1CN1CCOCC1
inactive: [8]
active: [1] 18.7 µM | [2] 7.43 µM | [3] 20.9 µM | [5] 16.6 µM | [7] 7.43 µM | [9] 0.418 µM | [10] 6.62 µM | [11] 16.6 µM | [13] 4.18 µM | [19] 16.6 µM | [14] 23.5 µM | [15] 7.43 µM | [16] 8.33 µM | [17] 18.7 µM | [18] 6.62 µM

CC(C)c1ccc(Cn2ccc3c4c(N)nc(NC5CC5)nc4ccc32)cc1
active: [1] 4.18 µM | [2] 3.32 µM | [3] 14.8 µM | [5] 4.18 µM | [6] 3.32 µM | [7] 1.05 µM | [8] 2.35 µM | [9] 10.5 µM | [11] 0.148 µM | [12] 1.87 µM | [13] 1.48 µM | [19] 8.33 µM | [14] 9.35 µM | [15] 5.9 µM | [16] 0.372 µM | [17] 7.43 µM | [18] 0.833 µM

COC(=O)C[C@](O)(CCCC(C)(C)O)C(=O)O[C@@H]1C(OC)=C[C@]23CCCN2CCc2cc4c(cc2[C@H]13)OCO4
not listed: [4] | [6] | [13] | [15] | [19]
inactive: all other assays above

C1=CCOCc2cc(ccc2OCCN2CCCC2)Nc2nccc(n2)-c2cccc(c2)OCC1
active: [1] 3.32 µM | [2] 2.35 µM | [3] 2.64 µM | [6] 1.87 µM | [7] 2.09 µM | [8] 1.87 µM | [9] 1.66 µM | [10] 1.66 µM | [11] 2.64 µM | [12] 0.743 µM | [13] 1.48 µM | [19] 4.18 µM | [14] 5.26 µM | [16] 1.48 µM | [17] 7.43 µM | [18] 2.64 µM

O=C(O)c1ccc2cc(-c3ccc(O)c(C45CC6CC(CC(C6)C4)C5)c3)ccc2c1
active: [1] 23.5 µM | [2] 5.9 µM | [4] 1.32 µM | [5] 5.9 µM | [6] 5.26 µM | [7] 5.26 µM | [11] 3.72 µM | [12] 0.332 µM | [13] 0.264 µM | [14] 0.418 µM | [15] 1.48 µM | [16] 0.187 µM | [17] 4.69 µM | [18] 0.526 µM
